Source: PubChem BioAssay AID1159580 (chemical genetic matrix, 2015)
Several values for one entry are separate records, joined by “and”; a condition that tells them apart may be missing. Equal entries are not always repeated. The whole screen tested about 5,500 compounds, of which about 2,000 (36%) were called active. About 18% were inconclusive and are not listed. Cut-off read from the data, not from the text of the source: active = normalized growth mostly below about 0.91 (no sharp cut-off); inconclusive = no clear call, values can overlap the other calls; inactive = mostly above about 0.92. The list shows a part of the results.

Assay: chemical genetic growth profiling, strain panel (AID 1159580);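 note: tested at 20 µM; growth read once vehicle control cultures reached saturation at 30 °C; 1 = growth at the plate median or of vehicle wells; lower values mean less growth of the strain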
Conditions: S. cerevisiae deletion strains, growth OD

Measured: normalized growth

CC(=O)O[C@@H]1C=C[C@@]2(C)C(C[C@@H](OC(C)=O)[C@@]3(C)C4=CC(=O)O[C@@H](c5ccoc5)[C@]4(C)CCC23)C1(C)C (stereo partly specified)
inactive: locus YAL013W, strain DEP1, hits give low values 1.01 | locus YAL021C, strain ccr4, hits give low values 1 | locus YAL026C, strain drs2, hits give low values 0.985 | locus YAL030W, strain snc1, hits give low values 0.99 | locus YBL061C, strain skt5, hits give low values 0.992 | locus YBR009C, strain hhf1, hits give low values 1 | locus YBR021W, strain FUR4, hits give low values 1.03 | locus YBR023C, strain chs3, hits give low values 1.01 | locus YBR171W, strain sec66, hits give low values 0.994 | locus YBR229C, strain ROT2, hits give low values 1.02 | locus YBR231C, strain swc5, hits give low values 0.99 | locus YBR279W, strain paf1, hits give low values 1 | locus YCL011C, strain gbp2, hits give low values 0.982 | locus YCL016C, strain dcc1, hits give low values 0.975 | locus YCL061C, strain MRC1, hits give low values 0.997 | locus YCL069W, strain vba3, hits give low values 1.02 | locus YCR088W, strain abp1, hits give low values 1.01 | locus YDL005C, strain med2, hits give low values 0.984 | locus YDL035C, strain GPR1, hits give low values 0.991 | locus YDL040C, strain nat1, hits give low values 0.993 | locus YDL074C, strain BRE1, hits give low values 0.964 | locus YDL101C, strain DUN1, hits give low values 0.998 | locus YDL134C, strain PPH21, hits give low values 1 | locus YDR001C, strain nth1, hits give low values 0.993 | locus YDR069C, strain doa4, hits give low values 0.996 | locus YDR137W, strain rgp1, hits give low values 0.946 | locus YDR150W, strain NUM1, hits give low values 1.01 | locus YDR159W, strain sac3, hits give low values 0.979 | locus YDR162C, strain NBP2, hits give low values 0.964 | locus YDR195W, strain ref2 0.975 | locus YDR297W, strain sur2, hits give low values 0.981 | locus YDR334W, strain swr1, hits give low values 0.988 | locus YDR335W, strain msn5, hits give low values 0.986 | locus YDR392W, strain spt3, hits give low values 0.951 | locus YEL003W, strain gim4, hits give low values 0.997 | locus YEL037C, strain rad23, hits give low values 1 | locus YEL061C, strain CIN8 (second series), hits give low values 0.992 | locus YEL061C, strain CIN8, hits give low values 1.02 | locus YER015W, strain faa2, hits give low values 0.991 | locus YER016W, strain bim1, hits give low values 1.01 | locus YER111C, strain swi4, hits give low values 1 | locus YER155C, strain BEM2 (second series), hits give low values 1.01 | locus YER155C, strain BEM2, hits give low values 1.01 | locus YER167W, strain BCK2, hits give low values 1.01 | locus YFR010W, strain ubp6, hits give low values 1.01 | locus YGL167C, strain pmr1, hits give low values 0.988 | locus YGL173C, strain kem1, hits give low values 1.02 | locus YGL227W, strain vid30, hits give low values 1 | locus YGL240W, strain doc1, hits give low values 1 | locus YGL248W, strain PDE1, hits give low values 1.02 | locus YGL253W, strain hxk2, hits give low values 0.971 | locus YGR078C, strain PAC10, hits give low values 1.02 | locus YGR229C, strain SMI1, hits give low values 0.98 | locus YHR013C, strain ard1, hits give low values 0.973 | locus YHR027C, strain rpn1, hits give low values 0.983 | locus YHR030C, strain SLT2, hits give low values 1.02 and 0.986 | locus YHR079C, strain IRE1, hits give low values 0.986 | locus YHR129C, strain ARP1, hits give low values 1.01 | locus YHR142W, strain chs7, hits give low values 0.965 | locus YIL066C, strain RNR3, hits give low values 1.02 | locus YIL073C, strain SPO22, hits give low values 1.03 | locus YJL092W, strain hpr5, hits give low values 0.987 | locus YJL095W, strain BCK1 (second series), hits give low values 0.974 | locus YJL095W, strain BCK1, hits give low values 0.979 and 0.982 | locus YJL115W, strain asf1, hits give low values 0.99 | locus YJL129C, strain trk1, hits give low values 0.959 | locus YJL134W, strain LCB3, hits give low values 1.02 | locus YJL154C, strain vps35, hits give low values 0.989 | locus YJL164C, strain tpk1, hits give low values 1 | locus YJL166W, strain qcr8, hits give low values 1 | locus YJL187C, strain SWE1 (second series), hits give low values 1 | locus YJL187C, strain SWE1, hits give low values 0.994 | locus YJR043C, strain POL32, hits give low values 1.04
active: locus YCL029C, strain bik1, hits give low values 0.0759 | locus YDL185W, strain tfp1, hits give low values 0.0668 | locus YDL192W, strain arf1, hits give low values 0.0652 | locus YDR101C, strain arx1, hits give low values 0.0671 | locus YDR318W, strain mcm21, hits give low values 0.0639 | locus YDR388W, hits give low values 0.0562 | locus YDR502C, strain sam2, hits give low values 0.0613 | locus YER110C, hits give low values 0.0742 | locus YGL078C, strain dbp3, hits give low values 0.0566 | locus YGL086W, strain mad1, hits give low values 0.0536 | locus YGR135W, strain pre9, hits give low values 0.0645 | locus YGR252W, strain gcn5, hits give low values 0.164 | locus YHR079C, strain IRE1 (second series), hits give low values 0.0734 | locus YHR094C, strain hxt1, hits give low values 0.0578 | locus YHR200W, strain rpn10, hits give low values 0.0597 | locus YIL125W, strain kgd1, hits give low values 0.0589 | locus YIR030C, strain dcg1, hits give low values 0.0619 | locus YJL168C, strain set2, hits give low values 0.0579
